# Experimental data published in the supplement of paper PMC10981050.
# Several values for one entry are separate records, joined by “and”; a condition that tells them apart may be missing. Identical values can stand only once. Counter-ions that a name gives are not always drawn.
# What was measured:
# Experiment in all cases: cell viability relative to vehicle control; higher = less cytotoxic
# Conditions in all cases: 10 µM
# K562 = test system: K562
# Outline: (§1)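 After removal of identity-inconsistent compounds, the Selleck bioactive, kinase and epigenetic probe libraries were screened on CRISPR-edited mutant clones and isogenic wild-type clones of four leukaemia lines. Plates were 384-well, each well holding 2000 cells in 50 µL medium and receiving a single 10 µM acoustically dispensed dose. CellTiter-Glo luminescence was read 48 h later, after the supernatant was taken off. Genedata Screener was used to express viability as percent of the on-plate vehicle control.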
# MARIMO = test system: MARIMO
# Outline: as §1
# MOLM14 = test system: MOLM14
# Outline: as §1
# OCI-AML2 = test system: OCI-AML2
# Outline: as §1
Compound,cell viability (K562; SRSF2 genotype: SRSF2 P95H/wt),cell viability (K562; SRSF2 genotype: SRSF2 wt/wt) [%],cell viability (MARIMO; SRSF2 genotype: SRSF2 P95H/wt) [%],cell viability (MARIMO; SRSF2 genotype: SRSF2 wt/wt) [%],cell viability (MOLM14; SRSF2 genotype: SRSF2 P95H/wt) [%],cell viability (MOLM14; SRSF2 genotype: SRSF2 wt/wt) [%],cell viability (OCI-AML2; SRSF2 genotype: P95H/wt) [%],cell viability (OCI-AML2; SRSF2 genotype: wt/wt) [%]
CC1=C[C@]2(O)O[C@@]3(CC2=C(C)C)[C@@H](C)CC[C@@H]13 [Curcumenol],106% and 103%,99.5,96.5,109,102,99,88.6,99
"c1ccc2occc2c1 [2,3-Benzofuran]",105% and 91%,99.1,93.7,107,98.4,105,90.6,98.6
CC[C@@H]1/C=C(\C)C[C@H](C)C[C@H](OC)[C@H]2O[C@@](O)(C(=O)C(=O)N3CCCC[C@H]3C(=O)O[C@H](/C(C)=C/[C@@H]3CC[C@@H](O)[C@H](OC)C3)[C@H](C)[C@@H](O)CC1=O)[C@H](C)C[C@@H]2OC [Ascomycin (FK520)],75.8% and 83%,83.6,86.6,96.8,89.1,89.1,95.8,93.5
C=CC[S+]([O-])C[C@H](N)C(=O)O (stereo not given in full) [Alliin],105%,107,104,96.5,114,107,102,98.2
COc1ncc(-c2cc(-c3ncc(CN4C[C@@H](C)O[C@@H](C)C4)o3)c3cn[nH]c3c2)cc1NS(C)(=O)=O,53.5% and 58.5%,61.2,42.6,37.1,23.5,27.3,13.1,25.8
O=C1CCc2ccccc2O1 [Dihydrocoumarin],95.7% and 98.2%,94.4,94.5,105,105,102,93.6,100
CC(C)=CCC[C@](C)(O[C@@H]1O[C@H](CO[C@@H]2O[C@H](CO)[C@@H](O)[C@H](O)[C@H]2O)[C@@H](O)[C@H](O)[C@H]1O)[C@H]1CC[C@]2(C)[C@@H]1[C@H](O)C[C@@H]1[C@@]3(C)CC[C@H](O[C@@H]4O[C@H](CO)[C@@H](O)[C@H](O)[C@H]4O[C@@H]4O[C@H](CO)[C@@H](O)[C@H](O)[C@H]4O)C(C)(C)[C@@H]3CC[C@]12C [Ginsenoside Rb1],103% and 102%,105,103,112,103,102,101,111
CCOC(=O)[C@H](CCc1ccccc1)N[C@@H](C)C(=O)N(CC(=O)O)C1Cc2ccccc2C1 [Delapril Hydrochloride],100% and 97.5%,95.8,91,100,86.3,90.7,94,91.6
COC(=O)C1=C(C)NC(C)=C(C(=O)OCCN2CCN(C(c3ccccc3)c3ccccc3)CC2)C1c1cccc([N+](=O)[O-])c1 (stereo not given) [Manidipine (Manyper)],75.7% and 63.9%,53.3,60.2,58.5,73.9,64.2,29.8,41
O=c1c(O)c(-c2ccc(O)c(O)c2)oc2cc(O)cc(O)c12 [Quercetin (Sophoretin)],97.3% and 89.3%,91.5,93.9,93.6,98.3,97.5,93.8,81.5
CCCCC(C)(O)C/C=C/[C@H]1[C@H](O)CC(=O)[C@@H]1CCCCCCC(=O)OC (mixture of isomers) [Misoprostol],89.4% and 78.1%,84.4,82.6,79,83.5,80.2,89.2,84
CC(/C=C/C=C(\C)C(=O)O[C@@H]1O[C@H](CO[C@@H]2O[C@H](CO)[C@@H](O)[C@H](O)[C@H]2O)[C@@H](O)[C@H](O)[C@H]1O)=C\C=C\C=C(C)\C=C\C=C(/C)C(=O)O[C@@H]1O[C@H](CO[C@@H]2O[C@H](CO)[C@@H](O)[C@H](O)[C@H]2O)[C@@H](O)[C@H](O)[C@H]1O [Crocin],101% and 100%,99.8,95.6,100,95.2,102,107,102
O=C(NCCO[N+](=O)[O-])c1cccnc1 [Nicorandil (Ikorel)],101% and 99.9%,108,108,108,93.4,99.1,82.1,94
N#CC(c1ccc(Cl)cc1)c1c(Cl)cc(-n2ncc(=O)[nH]c2=O)cc1Cl (stereo not given) [Diclazuril],101% and 88.5%,85.2,83.8,94.7,84.4,86.3,91.3,80.8
C[C@]12CC[C@@H]3c4ccc(OC(=O)c5ccccc5)cc4CC[C@H]3[C@@H]1CC[C@@H]2O [Estradiol Benzoate],62.1% and 62.4%,77.2,54.6,35.6,82.6,76.1,58.4,46.7
O=c1cc(-c2ccc(O)c(O)c2)oc2cc(O)c([C@@H]3O[C@H](CO)[C@@H](O)[C@H](O)[C@H]3O)c(O)c12 [Homoorientin],90.2% and 85%,84.1,83.8,90,83.2,90,86.7,88.7
CCC(=O)O[C@H]1[C@H](O[C@@H]2[C@@H](C)[C@H](O[C@H]3C[C@@](C)(OC)[C@@H](O)[C@H](C)O3)[C@@H](C)C(=O)O[C@H](CC)[C@@](C)(O)[C@H](O)[C@@H](C)C(=O)[C@H](C)C[C@@]2(C)O)O[C@H](C)C[C@@H]1N(C)C [Erythromycin estolate],92.3% and 89.5%,90.4,92.3,105,96.4,95.8,77.5,76.8
O=c1[nH]cnc2c1ncn2[C@@H]1O[C@H](CO)[C@@H](O)[C@H]1O [Inosine],114% and 107%,121,102,118,99.7,111,98.3,114
COc1cc2ncnc(Nc3ccc(F)c(Cl)c3)c2cc1NC(=O)/C=C/CN1CCCCC1,63.7% and 73.8%,87.8,55.2,58.2,26.9,54.4,20.2,37.2
Nc1ccn([C@@H]2O[C@H](CO)[C@@H](O)C2(F)F)c(=O)n1 [Gemcitabine (Gemzar)],89% and 104%,101,21.3,24.4,4.86,1.1,7.55,8.99

Compound,cell viability (K562; SRSF2 genotype: SRSF2 P95H/wt),cell viability (K562; SRSF2 genotype: SRSF2 wt/wt) [%],cell viability (MARIMO; SRSF2 genotype: SRSF2 P95H/wt) [%],cell viability (MARIMO; SRSF2 genotype: SRSF2 wt/wt) [%],cell viability (MOLM14; SRSF2 genotype: SRSF2 P95H/wt) [%],cell viability (MOLM14; SRSF2 genotype: SRSF2 wt/wt) [%],cell viability (OCI-AML2; SRSF2 genotype: P95H/wt) [%],cell viability (OCI-AML2; SRSF2 genotype: wt/wt) [%]
Cc1cc(C)c(CN2CCc3c(Cl)cc(-c4c(C)noc4C)c(Cl)c3C2=O)c(=O)[nH]1,78.7% and 87.1%,87.5,74.8,65.4,77.6,79.8,77.4,86.5
CC(=O)O[C@@H]1CC[C@@]2(C)[C@@H](CC[C@]3(C)[C@@H]2C(=O)C=C2[C@@H]4[C@@H](C)[C@H](C)CC[C@]4(C)CC[C@]23C)[C@@]1(C)C(=O)O,99.7% and 94.1%,83.4,106,101,74.3,82.3,87.1,90.6
NC(=O)c1cccc2[nH]c(-c3ccc(C4CCCN4)cc3F)nc12 (stereo not given),94.1% and 89.6%,80.1,72.9,80.5,47.7,33,47.9,54.3
O=c1cc(-c2ccccc2)oc2cc(O)c(O)c(O)c12 [Baicalein],81.4% and 80%,80.5,88.2,83.8,74.8,85.2,91.2,82.6
O=C(c1ccccc1)C(O)O [Phenylglyoxal hydrate],95.7% and 96.9%,104,86.3,86.1,67.8,66,81.6,100
CN(CCN1CCC(OC(=O)Nc2ccccc2-c2ccccc2)CC1)C(=O)c1ccc(CN2CCC(C(N)=O)CC2)cc1 [Revefenacin],94.7% and 89.9%,92.8,82.7,90.8,87.1,92.2,83.2,83.5
CN(C)Cc1ccc(-c2nc3cccc4c3n2CCNC4=O)cc1,108% and 106%,110,76.7,78.9,65.5,34.3,55.2,67.9
NC12CC3CC(CC(C3)C1)C2 [Amantadine hydrochloride (Symmetrel)],99.7% and 116%,107,107,103,106,112,111,100
COc1cc2c(cc1OC)[C@@H](Cc1ccc(Oc3cc(C[C@@H]4c5cc(OC)c(OC)cc5CCN4C)ccc3O)cc1)N(C)CC2 [Dauricine],38% and 41.8%,18.5,2.46,15.1,1.5,1.07,5.34,4.94
Cc1onc(-c2ccccc2)c1-c1ccc(S(N)(=O)=O)cc1 [Valdecoxib],97.6% and 94.6%,95.6,96.4,97.6,90.6,95.4,81.8,88.5
CCCc1nc(C(C)(C)O)c(C(=O)OCc2oc(=O)oc2C)n1Cc1ccc(-c2ccccc2-c2nnn[nH]2)cc1 [Olmesartan medoxomil (Benicar)],105% and 103%,106,109,111,97.2,104,104,106
O=C(O)c1cc(C(=O)O)c(C(=O)N(Cc2cccc(Oc3ccccc3)c2)[C@H]2CCCc3ccccc32)cc1C(=O)O,119% and 108%,113,102,103,105,101,106,105
CCOC(=O)c1cnc2ccc(-c3cncc(NS(=O)(=O)c4ccccc4)c3)cn12,22.4% and 35.9%,34.2,17.1,20,3.14,4.38,2.77,9.47
CN(C)CC/C=C1/c2ccccc2COc2ccc(CC(=O)O)cc21 [Olopatadine hydrochloride (Opatanol)],105% and 106%,102,101,114,107,104,95.4,105
"CC(C)n1nccc1-c1ncccc1COc1cccc(O)c1C=O [Voxelotor(GBT440, GTx011)]",97.7% and 98.4%,91.8,104,103,85.8,94,99.7,98.3
O=C(O)[C@H]1O[C@@H](Oc2cc3oc(-c4ccccc4)cc(=O)c3c(O)c2O)[C@H](O)[C@@H](O)[C@@H]1O [Baicalin],98.7% and 105%,109,101,97.8,98.7,107,99.9,95.3
Cc1cncc(CN2CCC(=C3c4ccc(Cl)cc4CCc4cccnc43)CC2)c1 [Rupatadine Fumarate],77% and 89.3%,76.5,62.6,54.1,61.4,64.4,38.6,46
O=c1c2cc(O[C@@H]3O[C@H](CO)[C@@H](O)[C@H](O)[C@H]3O)c(O)cc2oc2cc(O)c([C@@H]3O[C@H](CO)[C@@H](O)[C@H](O)[C@H]3O)c(O)c12 [Neomangiferin],95.1% and 100%,97,93.8,91.2,99.4,100,101,97.7
O=C1C[C@@H](c2ccccc2)Oc2cc(O)cc(O)c21 [Pinocembrin],91.6% and 92.5%,95.4,96.4,99.8,109,112,95.1,87.8
C[C@@H](O)[C@H]1C(=O)N2C(C(=O)O)=C(S[C@@H]3CN[C@H](CNS(N)(=O)=O)C3)[C@H](C)[C@H]12 [Doripenem],98.4% and 92.9%,97.5,93.2,102,99.7,98.3,89.2,99
